Measurements reported in PubChem BioAssay (NCI).
Several values for one entry are separate records, joined by “and”; a condition that tells them apart may be missing. Identical values can stand only once. About 83,000 compounds went through this panel and 20% of them were active in at least one assay; those are over-represented in the sample as a whole.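 Note: values are percent growth. 100 is the growth of untreated cells, values between 100 and 0 indicate rising inhibition; between -100 and 0 indicates cell death.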 Values without a mark were called inactive. Activity calls are given as the source filed them. Rule for the calls: active = growth percent below 10; inactive = the rest.

The compounds below were run on HL-60(TB) leukemia (assay: NCI-60 one-dose screen, 48 h (100 = growth as untreated, 0 = no growth, -100 = all killed)). Details: 10 µM unless noted.

Question: How did the growth turn out when FC(F)(F)c1cccc(Nc2nc3ccccc3nc2Nc2cccc(C(F)(F)F)c2)c1 was run?
Answer: Its growth is -48.9% (active).

Question: COc1ccc(-c2nc(/C=N/Nc3cc(C)nc4ccc(Cl)cc34)c(C)o2)cc1 was tested. Which growth did it give?
Answer: The growth was -41% (active).

Question: O=C(Nc1ccc(Cl)cc1)c1cc2ccccc2cc1O was tested. Which growth did it give?
Answer: The growth was -8.5% (active) and -29.4% (active).

Question: For O=S(=O)(NCCCNc1cc(-c2cn(-c3ccccc3)nc2-c2cccc(O)c2)ccn1)c1ccc(Cl)cc1, which growth is on record?
Answer: The growth was 1.22% (active).

Question: With Nc1cc(N)ncn1 as the compound, how does the growth read?
Answer: Its growth is 47.3%.

Question: COc1ccc(/C=C/C(=O)C(=O)/C=C/c2ccc(OC)c(OC)c2)cc1OC was tested. Which growth did it give?
Answer: Its growth is 35.4%.

Question: For CC1=CC2(C)/C=C(C)/C=C\CC(O)/C=C3/C=CC(=C4C(=O)OC2(CC1C)C4=O)OC3 (centres undefined), which growth is on record?
Answer: The growth was -54.9% (active).

Question: Which growth does the source give for Nc1cccc(-c2nc3sccn3c2-c2ccnc(NCCNS(=O)(=O)c3ccc(C(F)(F)F)cc3)n2)c1 here?
Answer: Its growth is 89.1%.

Question: For NC1=NN(c2ccccc2)C(=O)/C1=C/c1ccc(Cl)cc1, which growth is on record?
Answer: The growth was 104%.

Question: With COc1ccc(C(=S)c2cc(OC)c(OC)c(OC)c2)cc1OC(=O)CCl as the compound, how does the growth read?
Answer: The growth was -33% (active).

Question: O[C@H](c1cc(C(F)(F)F)nc2c(C(F)(F)F)cccc12)[C@@H]1CCCCN1 was tested. Which growth did it give?
Answer: Its growth is 52.8% and 50.7%.

Question: C=C1c2nc3ccccc3n2C=C(c2ccc(OC)cc2)N1Cc1ccccc1 was tested. Which growth did it give?
Answer: The growth was 80%.

Question: With COc1ccc2nc3ccc(OC)cc3c(SCCCN)c2c1 as the compound, how does the growth read?
Answer: Its growth is 50.2%.

Question: How did the growth turn out when CN1C(=O)NC(c2ccc(Cl)cc2)(c2ccc(Cl)cc2)C1=O was run?
Answer: Its growth is 78.2%.

Question: With CS(=O)(=O)c1ccc(-c2cc(-c3nnc(SCC(=O)Nc4ccc(C(=O)/C=C/c5ccc(Cl)cc5)cc4)n3-c3ccccc3)c3ccccc3n2)cc1 as the compound, how does the growth read?
Answer: Its growth is 98.9%.

Question: For COc1cc([C@@H]2c3cc4c(cc3[C@H](O)[C@H]3COC[C@@H]23)OCO4)cc(OC)c1OC, which growth is on record?
Answer: Its growth is 57.8%.

Question: How did the growth turn out when CC(C)C[C@H](NC(=O)[C@@H](Cc1ccccc1)n1ccc(Nc2ccccc2)cc1=O)B(O)O was run?
Answer: Its growth is -7.72% (active).

Question: How did the growth turn out when O=C(Nc1cccc(Cl)c1)c1cc(Cl)ccc1O was run?
Answer: Its growth is -32.4% (active).

Question: CC(NNC(=S)N1CCCCCC1)c1ccc2ccccc2n1 (centres undefined) was tested. Which growth did it give?
Answer: Its growth is 28.8%.

Question: How did the growth turn out when OC(CNC1CCCC1)Cn1c2ccccc2c2ccccc21 (centres undefined) was run?
Answer: Its growth is -47.3% (active).

Question: CCCCNC(=O)Oc1ccc2c(=O)c3sc4c(=O)c5ccccc5c(=O)c4c3c(=O)c2c1 was tested. Which growth did it give?
Answer: Its growth is -43.3% (active).

Question: How did the growth turn out when C=CCn1c(SCC(=O)NCc2cc(C)c(O)c(C)c2)nc2ccc(Cl)cc2c1=O was run?
Answer: The growth was 94.4%.

Question: Which growth does the source give for COc1ccc(-c2nc(-c3ccccn3)c(-c3ccccn3)n2CC(C)C)cc1OC1CCCC1 here?
Answer: The growth was -43.5% (active).

Question: How did the growth turn out when COc1ccc(C(=O)/C=C/c2c[n+](=O)c3ccc(F)cc3n2[O-])cc1 was run?
Answer: The growth was 83.3%.
